# Screening results deposited in PubChem BioAssay by National Center for Advancing Translational Sciences (NCATS).
# The list is not random: actives were taken first. Their share in the collection is about 2.6%.
# Cruzain Triton: qHTS Assay for Promiscuous and Specific Inhibitors of Cruzain (with detergent); Cruzipain (Trypanosoma cruzi), P25779; purified cruzain, Z-FR-AMC fluorescence, 0.01% Triton; Potency, µM, for inactives: max response, negative = inhibition, most hits filed as inhibitors; 0.43% of 200,000 active; AID 1478, 2009;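 note: plate controls were neutral wells for no effect and buffer without enzyme for full effect; nearly all actives have a fitted effect of over 40% in size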
# Target sequence (P25779 123-467 limits assumed): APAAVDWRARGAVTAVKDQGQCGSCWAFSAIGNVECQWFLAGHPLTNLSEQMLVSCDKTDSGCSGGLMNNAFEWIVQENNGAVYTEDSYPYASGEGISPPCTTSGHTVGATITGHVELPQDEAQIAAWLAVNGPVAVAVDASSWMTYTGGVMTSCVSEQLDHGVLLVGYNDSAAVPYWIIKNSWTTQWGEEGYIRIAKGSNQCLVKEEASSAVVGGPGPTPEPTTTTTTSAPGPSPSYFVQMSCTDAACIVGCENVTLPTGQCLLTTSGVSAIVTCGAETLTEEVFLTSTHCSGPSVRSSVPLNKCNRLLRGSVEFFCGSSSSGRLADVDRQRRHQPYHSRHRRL
#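 Detergent-containing arm of a paired screen for aggregation-based inhibition: 0.01% Triton X-100 present. Cruzain at 1.5 nM cleaved 2 uM Z-FR-AMC at pH 5.5 with 5 mM DTT; AMC fluorescence gain over 60 s measured activity.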
# Cruzain inh noDet: qHTS Assay for Promiscuous and Specific Inhibitors of Cruzain (without detergent); purified cruzain, Z-FR-AMC fluorescence, no detergent; Potency, µM, without a hit: max response, negative = inhibition, most hits filed as inhibitors; 2.3% of 200,000 active; AID 1476, 2009;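 note: plate controls were enzyme without inhibitor for no effect and buffer without enzyme for full effect; nearly all actives have a fitted effect of over 40% in size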
#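 Purified cruzain at 1.5 nM, pre-incubated 15 min with compound at room temperature in 100 mM sodium acetate pH 5.5, 5 mM DTT, 0.00005% Triton X-100. Reaction started with 2 uM Z-FR-AMC; AMC fluorescence increase over 60 s gives rate.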
# An asterisk follows results filed as active; ? = inconclusive. Calls come from the whole dose curve; as a rule, active = well fitted curve in the direction sought with a large enough effect; inconclusive = small, poorly fitted or top-dose-only effect, or another doubt; inactive = no such curve, though single readings can be large; an effect the other way counts as inactive or inconclusive. Potency is the fitted concentration of half-maximal effect.
SMILES,Cruzain Triton,Cruzain inh noDet
O=C(NCCc1nc2ccccc2n1Cc1ccc(Cl)cc1Cl)c1ccco1,-23%,16%
Cc1cc(NS(=O)(=O)c2ccc(Nc3nc(-c4sc(NC(=O)c5ccccc5)nc4C)cs3)cc2)no1,-11%,6.3µM*
COCCn1c(=N)c(C(=O)NCCc2ccc(OC)cc2)cc2c(=O)n3cccc(C)c3nc21,-4%,-3%
C1=C(CCNc2ncnc3c2[nH]c2ccccc23)CCCC1,-16%,-23%
CCOc1ccc(-n2c(SC(C)C(=O)OC)nc3c([nH]c4ccccc43)c2=O)cc1 (stereo not drawn),-5%,23%
O=C(O)CCc1nc(-c2ccccc2-n2cccc2)no1,7%,-7%
Oc1ccc2ccccc2c1/C=N/Nc1nnc(-c2ncc[nH]2)c2ccccc12,-14%,25µM*
Cc1ccc(C)c(NC(=O)CSc2nnc(-c3ccccc3)o2)c1,0%,-4%
N#Cc1nc(Cc2cccc3ccccc23)oc1N1CCOCC1,-3%,8%
CCc1cccc(C)c1NC(=O)COC(=O)c1c2c(nc3ccccc13)/C(=C\c1cccs1)CCC2,0%,7.9µM*
COc1ccc(CCNc2oc(/C=C/c3cc(OC)c(OC)c(OC)c3)nc2C#N)cc1OC,-8%,-16%
Cc1ccc(CNC(=O)c2ccc3c(c2)c(C)c(C)n3Cc2ccc(Cl)cc2)o1,-1%,?
CCCCNC(=O)c1cc2c(=O)n3cccc(C)c3nc2n(Cc2ccccc2)c1=N,28µM*,?
COc1ccccc1-c1nnc(Nc2nc3c(OC)cccc3s2)o1,?,32µM*
CCc1ccccc1NS(=O)(=O)c1ccc(NC(=O)N2CCCC2)cc1,-2%,0%
O=C(Nc1nc(-c2cccs2)c(-c2cccs2)s1)C1(c2ccccc2)CC1,-1%,10µM*
COc1ccc(NC(=O)Cn2cc(S(=O)(=O)N3CCC(C)CC3)c3ccccc3c2=O)cc1Cl,-6%,?
COc1ccc(-c2noc(-c3ccccc3OCC(=O)Nc3ccc(C(C)=O)cc3)n2)cc1,-10%,-5%
Clc1ccccc1-c1nnc2sc(-c3ccc4c(c3)OCO4)nn12,-3%,?
COc1ccc(-c2nnc(SCC(=O)Nc3sc4c(c3C#N)CCCC4)n2-c2ccccc2)cc1,-3%,?
CCOC(=O)c1c(NC(=O)C2=C(C)NC(=S)NC2c2ccc(F)cc2)sc(C)c1C (stereo not drawn),-6%,16µM*
CC(=O)CSc1nc(N)c(C#N)c(-c2cccs2)c1C#N,-4%,-9%
COc1ccc(N=Cc2c(O)n(-c3cccc(C)n3)c(=O)c3ccccc23)cc1,-9%,?
CNC(=O)c1cnc2sc(N3CCC(C)CC3)nn2c1=O,-1%,-12%
CNc1ncncc1-c1ccccc1OC,3%,1%
SMILES,Cruzain Triton,Cruzain inh noDet
COc1ccccc1NS(=O)(=O)c1cc([N+](=O)[O-])ccc1N/N=C/c1sc(N2CCOCC2)nc1-c1ccccc1,-2%,6.3µM*
Cc1ccc(NC(=O)c2cc(-c3ccc(C)o3)nc3ccccc23)cc1,0%,-20%
CN1CCN(c2oc(/C=C/c3ccc(F)cc3)nc2C#N)CC1,25µM*,25µM*
C=CCn1c(C)cc(C(=O)COC(=O)CNC(=O)c2ccccc2)c1C,25µM*,20µM*
Nc1nnnn1/N=C/c1ccccc1OCc1ccc(Cl)cc1Cl,14µM*,16µM*
COC(=O)c1c(-c2ccccc2)csc1NC(=O)c1c(-c2ccccc2)noc1C,-3%,20µM*
COc1ccc(-n2nc3cc(C)c(NC(=S)NC(=O)c4ccccc4C)cc3n2)cc1,-3%,13µM*
COc1ccccc1NS(=O)(=O)c1cc(NC(=O)c2cccs2)ccc1N1CCCCC1,-3%,10µM*
CS(=O)(=O)c1sc2nc(-c3cccs3)cc(-c3ccccc3)c2c1N,-18%,20µM*
COc1cc(OC)cc(-c2nc(-c3ccccc3OC)no2)c1,-1%,?
Cc1cc(C)cc(N(C)S(=O)(=O)c2nnc(NC(=O)COc3ccc(Cl)cc3)s2)c1,-3%,-30%
CCCCC(=O)Nc1nc(C)c(-c2csc(Nc3ccccc3OC)n2)s1,-3%,?
COC(=O)C(C)NC(=O)C(C)NC(=O)OCc1ccccc1 (stereo not drawn),0%,-3%
O=C(Nc1ccccc1Cl)c1cc2c(-c3ccccc3)nn(-c3ccccc3)c2s1,-1%,2%
CC(C)c1ccc(C2N3CC4(C)CN2CC(c2ccccc2)(C3)C4=O)cc1 (stereo not drawn),1%,-4%
COc1ccc2c(c1)c(CC(=O)Nc1ccccc1OC)c(C)n2C(=O)c1ccc(Cl)cc1,-6%,16µM*
COc1cccc(-c2nc(SCc3cc(=O)c4ccc(C)c(C)c4[nH]3)n[nH]2)c1,-5%,-17%
Cc1ccc2c(c1)-c1onc(C(=O)N(C)c3cccc(C(F)(F)F)c3)c1CO2,-3%,?
CN(C)c1ncc2ncc(=O)n(C[C@H]3CCCO3)c2n1,-10%,-8%
CCC(=O)N1c2ccccc2CC1C(=O)NCc1cccc(OC)c1OC (stereo not drawn),1%,13%
CCOc1ccccc1NC(=O)c1cnc(N2CCOCC2)c2ccccc12,-9%,?
Cc1ccc(NC(=O)Cn2c(=O)n(CC(=O)NCCc3ccccc3)c(=O)c3ccccc32)cc1C,-1%,-8%
O=C(Nn1c(O)c(C=C2N=c3ccccc3=N2)sc1=S)c1ccccc1,-2%,-7%
COc1cc(NS(=O)(=O)c2ccc(NS(=O)(=O)c3ccccc3)cc2)nc(OC)n1,-2%,-3%
COc1ccc(NC(=O)Cn2c(=O)oc3cc(S(=O)(=O)N4CCCCCC4)ccc32)cc1OC,-4%,?
SMILES,Cruzain Triton,Cruzain inh noDet
Cc1nc2cnc(N(C)C)nc2n(C)c1=O,-2%,2%
COc1ccc(-c2sc(NC(=O)c3ccc(C)cc3)nc2-c2ccc([N+](=O)[O-])cc2)cc1,-5%,4µM*
Cc1ccc2c(c1)sc1nc(=O)n(-c3ccc(Cl)cc3)c(=O)n12,-2%,8%
COc1ccc(-c2ccc(C#N)c(SCC(=O)NCCc3ccccc3)n2)cc1OC,3%,1%
O=C(NCCC1=CCCCC1)C1CCN(S(=O)(=O)c2cccc3nsnc23)CC1,-1%,25µM*
O=c1[nH]c(N/N=C/c2ccccc2Br)nnc1-c1ccccc1,-11%,13µM*
CCC(=O)Nc1nnc(Sc2ccc(N(C)C)cc2)s1,1%,-12%
COc1ccc(S(=O)(=O)N(C)c2ccc(OCC(=O)Nc3cc(C)on3)cc2)cc1,-1%,-7%
Cc1ccc(S(=O)(=O)CCc2nnc(NC(=O)c3cccs3)s2)cc1,-2%,?
Cc1nn(-c2ccccc2)c2sc(C(=O)OCn3nnc4ccccc4c3=O)cc12,-4%,25µM*
O=c1c(-c2cccs2)nc2cnc(Nc3ccccc3)nc2n1C[C@H]1CCCO1,4%,2%
N#Cc1c(NC(=O)COC(=O)C2CC3C=CC2C3)oc(-c2ccccc2)c1-c1ccccc1 (stereo not drawn),-7%,7.9µM*
COc1ccc(CNC(=O)c2cnc3sc4cc(OC)ccc4n3c2=O)cc1,-2%,1%
